S-ASM inh = blocks human secretory acid sphingomyelinase; P17405; placental ASM, HMU-PC fluorogenic substrate, 60 min; Potency, µM (titrated, usually from 57.5 µM), actives largely listed as inhibitors; actives 0.006% (n = 340,000)
Target sequence (P17405 47-631 limits assumed): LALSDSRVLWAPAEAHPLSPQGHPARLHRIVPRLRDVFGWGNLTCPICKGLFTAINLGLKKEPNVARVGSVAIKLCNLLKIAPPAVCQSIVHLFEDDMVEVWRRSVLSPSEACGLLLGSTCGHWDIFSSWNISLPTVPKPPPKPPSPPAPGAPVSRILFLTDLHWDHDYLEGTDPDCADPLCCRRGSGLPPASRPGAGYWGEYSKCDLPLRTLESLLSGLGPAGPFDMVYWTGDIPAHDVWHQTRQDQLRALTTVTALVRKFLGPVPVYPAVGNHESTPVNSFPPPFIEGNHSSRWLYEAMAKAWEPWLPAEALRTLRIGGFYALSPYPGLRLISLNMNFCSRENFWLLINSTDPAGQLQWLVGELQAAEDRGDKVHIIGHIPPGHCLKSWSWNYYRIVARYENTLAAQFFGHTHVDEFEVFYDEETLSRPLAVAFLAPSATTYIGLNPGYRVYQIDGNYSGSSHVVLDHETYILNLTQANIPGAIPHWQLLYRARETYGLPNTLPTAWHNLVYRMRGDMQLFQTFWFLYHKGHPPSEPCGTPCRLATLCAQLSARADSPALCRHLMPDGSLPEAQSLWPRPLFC
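qHTS format. ASM enzyme prepared from human placenta hydrolyses the fluorogenic substrate HMU-PC0 (9 uM final) over 60 min at 37 °C after a 10 min compound preincubation.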
HepG2 viability = HepG2 cytotoxicity, counter-screen for TGF-b inhibitors. Potency, µM (highest dose often 46.1 µM), hits mostly cytotoxic. HepG2 CAGA-GFP viability, ATP luminescence, 18 h. actives 0.76% (n = 410,000). AID 588856
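CellTiter-Glo luminescence gave cytotoxicity after 18 hours at 37 degrees C. The cells were HepG2 CAGA-GFP in 1% FBS DMEM, stimulated with 500 pg/mL TGF-beta after compound addition. %Activity was normalised to no-cell wells (complete cell-killing) and DMSO (no toxicity), and curves were fitted and classified.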
IL-1B inflam inh = inhibitors of inflammasome signaling (IL-1 beta secretion); activity change, % at 57.5 µM; THP-1 LPS/ATP IL-1B secretion, AlphaLISA, 16 h; stronger effect = lower value; actives 4.7% (n = 360,000); in the data active = activity change below about -50%; inconclusive = mostly about -30% to -49%
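Secreted IL-1B measured by AlphaLISA bead assay after 16 h compound exposure of THP-1 cells; compounds (final up to 57.5 uM) added 1 h before LPS (250 ng/mL) and ATP (1.25 mM) stimulation; lower signal means less secretion.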
DT40 TDP1 CPT = growth inhibition of DT40 Tdp1-/-;hTDP1 cells with camptothecin (screen for TDP1 inhibitors). chicken DT40 Tdp1-/-;hTDP1 cells + 20 nM CPT, ATP luminescence, 48 h. AID 686979. actives 12% (n = 420,000). Potency, µM (titrated, usually from 46.2 µM), actives largely listed as inhibitors; note: nearly all actives have a fitted effect of over 55% in size
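Cell growth measured by CellTiter-Glo luminescence after a minimum 48 h, 37 C compound exposure with 20 nM CPT in Tdp1-knockout DT40 cells stably expressing hTDP1, seeded 400/well; qHTS titration format.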
TGFb inhibitor = TGF-b pathway inhibition; HepG2 CAGA-GFP TGF-b/SMAD3 reporter, GFP fluorescence, 18 h; TGF-beta stimulated, 500 pg/mL final; AID 588855; actives 1.2% (n = 410,000); Potency, µM (doses to about 46.1 µM), actives largely listed as inhibitors; note: nearly all actives have a fitted effect of over 65% in size
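GFP signal (ex488/em500-530) from TGF-beta-stimulated HEPG2 CAGA-GFP cells, 500 pg/mL final, 18 h at 37 degrees C in DMEM plus 1% FBS, normalized to unstimulated and DMSO-stimulated controls.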
DT40 TDP1 no CPT = qHTS for Inhibitors of human tyrosyl-DNA phosphodiesterase 1 (TDP1): qHTS in cells in absence of CPT; DT40 Tdp1-/- hTDP1 cells, no CPT, ATP luminescence, 48 h; AID 686978, 2013; Potency, µM (titrated, usually from 46.2 µM), usual class: inhibitors; actives 15% (n = 420,000); note: nearly all actives have a fitted effect of over 55% in size
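Seeded 400 DT40-hTDP1 cells/well (vehicle DMSO, no 20 nM CPT); pinned compounds; ≥48 hr at 37 °C; CellTiter-Glo luminescence as viability measure.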
Large screens that a line does not name were inactive. An excerpt weighted towards active compounds, which were near 19% of everything screened. Unless noted, calls come from the whole dose curve; as a rule, active = well fitted curve in the direction sought with a large enough effect; inconclusive = small, poorly fitted or top-dose-only effect, or another doubt; inactive = no such curve, though single readings can be large; an effect the other way counts as inactive or inconclusive.

CC(C)CC(=O)NCCc1ccncc1	HepG2 viability 2.82µM
CC[C@]12c3[nH]c4cc(-c5ccco5)ccc4c3CCN1C(=O)[C@@H](CC(=O)NC(C)(C)C)C[C@@H]2C(=O)N1CCN(C(=O)c2ccco2)CC1	DT40 TDP1 CPT 23µM, TGFb inhibitor inconclusive, DT40 TDP1 no CPT 15µM
COc1ccccc1CNCc1cccc(Oc2ccccc2)c1	IL-1B inflam inh -83, DT40 TDP1 CPT inconclusive, DT40 TDP1 no CPT inconclusive
CCCCCCCC/C=C\CCCCCCCC(=O)N[C@@H](CO)Cc1ccc(O)cc1	DT40 TDP1 CPT 11.9µM, DT40 TDP1 no CPT 10.6µM (no result: S-ASM inh, HepG2 viability, IL-1B inflam inh, TGFb inhibitor)
CCC(=O)N1Cc2cc(C(=O)NCC(F)(F)F)nc(-c3cccc(-c4cncnc4)c3)c2[C@@H]1CCO	DT40 TDP1 CPT 21µM, DT40 TDP1 no CPT inconclusive (no result: S-ASM inh, HepG2 viability, TGFb inhibitor)
CC(OC(=O)c1ccccc1)C(=O)NCc1ccco1 (configuration not stated)	none
O=C(CN1CCC(n2nnc3cc(F)ccc32)CC1)N1CCCc2ccccc21	DT40 TDP1 CPT inconclusive, DT40 TDP1 no CPT inconclusive
N#C/C(=C(/O)c1cccs1)c1nc2ccccc2[nH]1	DT40 TDP1 CPT inconclusive, TGFb inhibitor inconclusive
CCCn1cc(S(=O)(=O)c2ccccc2)c(=O)c2cc(F)c(N3CCCCC3)cc21	DT40 TDP1 CPT inconclusive, DT40 TDP1 no CPT inconclusive (no result: S-ASM inh, IL-1B inflam inh)
Cc1sc2ccc3sccc3c2[n+]1C	IL-1B inflam inh -95, DT40 TDP1 CPT 8.2µM, DT40 TDP1 no CPT 21µM
COc1ccc(C(=O)c2cc([N+](=O)[O-])ccc2N2CCCC2)cc1	DT40 TDP1 CPT 3.3µM, DT40 TDP1 no CPT 5.2µM
CCCNC(=O)CN1CCN(c2cc3ccccc3c(Cl)n2)CC1	DT40 TDP1 CPT inconclusive, DT40 TDP1 no CPT 16µM
O=C(c1cccc(-c2nnc(-c3ccccc3)o2)c1)N1CCCCCC1	DT40 TDP1 CPT inconclusive, DT40 TDP1 no CPT 14µM
COc1cc(OC)c(OC)cc1CNC(=O)c1cc(=O)[nH]c2ccccc12	none
O=C1C=C(CCc2ccccc2)CCC1	none (no result: S-ASM inh)
O=c1oc(=O)c2ccccc2c2ccccc12	none
COc1ccc(NC(=O)C2=C(C)Nc3nc(SCc4ccccc4C)nn3C2c2cc(OC)c(O)c(OC)c2)cc1 (configuration not stated)	none (no result: S-ASM inh, IL-1B inflam inh)
Cn1c(=O)n(CCCOc2ccc(Br)cc2)c2ccccc21	DT40 TDP1 no CPT inconclusive
Nc1nc(SCC(=O)Nc2ccc([N+](=O)[O-])cc2)n[nH]1	none
CC(c1ccccc1)n1c(SCC(=O)N2CC(=O)Nc3ccccc32)nc2ccccc2c1=O (configuration not stated)	DT40 TDP1 CPT 26µM, TGFb inhibitor inconclusive, DT40 TDP1 no CPT 21µM
CCOC(=O)c1c(C)n(-c2ccccc2)c2ccc(OC(=O)c3c(F)cccc3F)cc12	none (no result: S-ASM inh, IL-1B inflam inh)
COc1ccc(OC)c(NC(=O)c2c(NC(=O)CCC(=O)O)sc3c2CCCCC3)c1	DT40 TDP1 CPT inconclusive, DT40 TDP1 no CPT inconclusive
CC(C)(C)[C@@H]1COC(=O)[C@@H](Cc2ccc(F)cc2)C/C=C\C[C@H](CC(=O)N(CCO)Cc2ccccc2)C(=O)N1	DT40 TDP1 CPT 23.1µM, TGFb inhibitor inconclusive, DT40 TDP1 no CPT inconclusive
COc1ccc(S(=O)(=O)N2CCN(C(=O)c3cccc(S(=O)(=O)N4CCCC4)c3)CC2)cc1	DT40 TDP1 no CPT inconclusive (no result: S-ASM inh)
Cc1ccccc1CSc1nc2ccccc2c(=O)n1C	DT40 TDP1 CPT inconclusive, DT40 TDP1 no CPT 26µM
COc1cc2c(C(=O)N3CCN(c4cccc(C(F)(F)F)c4)CC3)cn(CC(C)C)c(=O)c2cc1OC	DT40 TDP1 CPT 16.4µM, TGFb inhibitor 11.2µM, DT40 TDP1 no CPT 18.4µM (no result: S-ASM inh, IL-1B inflam inh)
CCOC(=O)C(C)(C)n1nnc(-c2ccc([N+](=O)[O-])cc2)n1	none
O=C(/C=C/c1cccc(C(F)(F)F)c1)NNC(=O)c1ccncc1	none
O=C(CSc1nc2c([nH]c3ccccc32)c(=O)n1-c1ccccc1F)Nc1cccc(C(F)(F)F)c1	DT40 TDP1 CPT 21µM, TGFb inhibitor inconclusive, DT40 TDP1 no CPT 16µM (no result: S-ASM inh, IL-1B inflam inh)
O=C(C[N+]1(CC#Cc2ccccc2)CCOCC1)c1ccccc1	DT40 TDP1 CPT inconclusive, DT40 TDP1 no CPT 16µM
O=[N+]([O-])c1ccc2nc(-c3ccccc3)[nH]c2c1	IL-1B inflam inh -69, DT40 TDP1 CPT inconclusive, DT40 TDP1 no CPT inconclusive
CC(C)(C)N(Cc1ccccc1)C(=O)COC(=O)C1CC1	none
CC(=O)c1cccc(NC(=O)Cn2c(C)c3cnn(-c4ccccc4)c(=O)c3c2C)c1	DT40 TDP1 CPT 20.6µM, TGFb inhibitor inconclusive (no result: S-ASM inh, IL-1B inflam inh)
FC(F)(F)c1ccccc1-c1cncnc1Nc1ccccc1	none (no result: S-ASM inh, HepG2 viability, IL-1B inflam inh, TGFb inhibitor)
Cc1ccc(-n2nnnc2SCC(=O)NCC2(N3CCOCC3)CCCCC2)c(C)c1	DT40 TDP1 CPT inconclusive, DT40 TDP1 no CPT 16µM
CCOc1ccc(NC(=O)C2CCCN(c3nn4cc(-c5ccc(OC)cc5)nc4s3)C2)cc1 (configuration not stated)	DT40 TDP1 CPT inconclusive, TGFb inhibitor inconclusive, DT40 TDP1 no CPT 10.3µM (no result: S-ASM inh, IL-1B inflam inh)
CCC(=O)NC(Nc1c(C)n(C)n(-c2ccccc2)c1=O)C(Cl)(Cl)Cl (configuration not stated)	none
CCCOC(=O)/C(=C\c1ccc([N+](=O)[O-])o1)NC(=O)c1ccccc1	DT40 TDP1 CPT 16µM, TGFb inhibitor inconclusive, DT40 TDP1 no CPT 21µM
Cc1ccccc1OCC(=O)Nc1nnc(SCc2cc(=O)n3cccc(C)c3n2)s1	none (no result: S-ASM inh, IL-1B inflam inh)
O=C(Nc1cc(C(F)(F)F)ccc1N1CCCCC1)c1cccc([N+](=O)[O-])c1	DT40 TDP1 CPT inconclusive, DT40 TDP1 no CPT 16µM
Cc1ccc(S(=O)(=O)N2CCOCC2)cc1NC(=O)CN1CCN(c2ccc(O)cc2)CC1	DT40 TDP1 CPT inconclusive, DT40 TDP1 no CPT 26µM
Cc1cccc(N=N/C(=C\O)C(=O)c2cccs2)c1	IL-1B inflam inh -67.3, DT40 TDP1 CPT inconclusive, TGFb inhibitor inconclusive, DT40 TDP1 no CPT inconclusive
COc1ccc(Nc2nc(C)nc3sc4c(c23)CCC4)cc1O	DT40 TDP1 CPT 15µM, DT40 TDP1 no CPT 13µM
